According to the supplement of paper PMC8975748:
Structures can show the parent of a compound that is named as a salt.

System: Saccharomyces cerevisiae BY4741 SeMeCo community
Assay: z-score of subpopulation abundance vs DMSO median, subpopulation auxotrophic for HLU; higher = larger share of this subpopulation than in DMSO controls
Conditions: 10 µM; 24 h; SM minimal medium; subpopulation (auxotrophy): HLU
Protocol: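 Fluorescent four-plasmid SeMeCo (self-establishing metabolically cooperating S. cerevisiae BY4741 community; plasmids pH-mRuby2, pL-mWasabi, pU-eCFP, pM-TagRFP657) was grown 24 h in minimal SM medium with each Selleck FDA-approved drug at 10 µM in 384-well plates. Cells were fixed and imaged by high-content confocal microscopy. For each auxotrophic subpopulation (and the prototroph), a z-score gives the deviation from the DMSO vehicle-control population median.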

SMILES	z-score of subpopulation abundance
O=c1[nH]c(=O)n([C@H]2C[C@H](O)[C@@H](CO)O2)cc1/C=C/Br [Brivudine]	-0.95
C[N+]1(C)CCC(OC(=O)C(O)(c2ccccc2)C2CCCC2)C1 (stereo not given) [Glycopyrrolate]	-0.14
OCCOc1ccc(/C(=C(/CCCl)c2ccccc2)c2ccccc2)cc1 [Ospemifene]	0.94
CCCCCCCCCC(=O)NC1C(Oc2c3cc4cc2Oc2ccc(cc2Cl)C(OC2OC(CO)C(O)C(O)C2NC(C)=O)C2NC(=O)C(NC(=O)C4NC(=O)C4NC(=O)C(Cc5ccc(c(Cl)c5)O3)NC(=O)C(N)c3ccc(O)c(c3)Oc3cc(O)cc4c3)c3ccc(O)c(c3)-c3c(OC4OC(CO)C(O)C(O)C4O)cc(O)cc3C(C(=O)O)NC2=O)OC(CO)C(O)C1O (stereo not given) [Teicoplanin]	-0.15
N[C@H]1CONC1=O [L-Cycloserine]	4.59
Clc1ccc2c(N3CCN(CCCN4CCN(c5ccnc6cc(Cl)ccc56)CC4)CC3)ccnc2c1 [Piperaquine phosphate]	0.33
O=C(O)CCCCCCCC(=O)O [Azelaic acid]	0.77
COc1cc2c(cc1OC)C(=O)C(CC1CCN(Cc3ccccc3)CC1)C2 (stereo not given) [Donepezil HCl]	-0.1
CCCN[C@H]1CCc2nc(N)sc2C1 [Pramipexole 2HCl Monohydrate]	-0.47
CC1CCc2c(N3CCC(O)CC3)c(F)cc3c(=O)c(C(=O)O)cn1c23 (stereo not given) [Nadifloxacin]	-0.45
N[C@@H](CCC(=O)O)C(=O)O [(S)-Glutamic acid]	-0.63
Cc1onc(-c2c(F)cccc2Cl)c1C(=O)N[C@@H]1C(=O)N2[C@@H]1SC(C)(C)[C@@H]2C(=O)O [Flucloxacillin sodium]	-0.04
C[C@H]1COc2c(N3CCN(C)CC3)c(F)cc3c(=O)c(C(=O)O)cn1c23 [Levofloxacin hydrate]	0.84
NC(CO)(CO)CO [Trometamol]	-0.13
Cc1ccc(Cl)c(Nc2ccccc2C(=O)O)c1Cl [Meclofenamate Sodium]	-0.7
CN1C2CCC1CC(OC(=O)C(O)c1ccccc1)C2 (stereo not given) [Homatropine Bromide]	-0.08
Fc1ccc([C@@H]2CCNC[C@H]2COc2ccc3c(c2)OCO3)cc1 [Paroxetine mesylate]	0
COc1ccc2c3c1O[C@H]1C[C@@H](O)C=C[C@@]31CCN(C)C2 [Galanthamine HBr]	0.43
Clc1ccc(C(Cn2ccnc2)OCc2ccsc2Cl)c(Cl)c1 (stereo not given) [Tioconazole]	3.35
CC[C@H](C)C(=O)O[C@H]1C[C@H](O)C=C2C=C[C@H](C)[C@H](CC[C@@H](O)C[C@@H](O)CC(=O)O)[C@H]21 [Pravastatin]	-0.44

SMILES	z-score of subpopulation abundance
Cc1ncc([N+](=O)[O-])n1CCO [Metronidazole]	0.18
CCCCC(=O)O[C@H]1CC[C@H]2[C@@H]3CCc4cc(O)ccc4[C@H]3CC[C@]12C [Estradiol valerate]	0.43
CC1=C(C(=O)OCCN(Cc2ccccc2)c2ccccc2)C(c2cccc([N+](=O)[O-])c2)C(P2(=O)OCC(C)(C)CO2)=C(C)N1 (stereo not given) [Efonidipine]	1.2
COC(=O)Nc1nc2cc([S+]([O-])c3ccccc3)ccc2[nH]1 (stereo not given) [Oxfendazole]	-0.7
Cc1cc2c(s1)Nc1ccccc1N=C2N1CCN(C)CC1 [Olanzapine]	0.07
CNCc1cc(-c2ccccc2F)n(S(=O)(=O)c2cccnc2)c1 [Vonoprazan Fumarate (TAK-438)]	-0.64
Cc1ncc([N+](=O)[O-])n1C [Dimetridazole]	-0.59
Nc1ccc(S(=O)(=O)Nc2cnc3ccccc3n2)cc1 [Sulfaquinoxaline sodium]	0.31
Cc1noc(NS(=O)(=O)c2ccc(N)cc2)c1C [Sulfisoxazole]	0.89
CCCN(CCC)CCc1cccc2c1CC(=O)N2 [Ropinirole HCl]	1.05
COc1cc(N)c(Cl)cc1C(=O)NC1CCN(CCCOc2ccc(F)cc2)CC1OC (stereo not given) [Cisapride]	0.37
Cc1nc(NC(=O)N2CCC[C@H]2C(N)=O)sc1-c1ccnc(C(C)(C)C(F)(F)F)c1 [Alpelisib (BYL719)]	-0.75
CCCc1nn(C)c2c(=O)[nH]c(-c3cc(S(=O)(=O)N4CCN(C)CC4)ccc3OCC)nc12 [Sildenafil]	-0.35
C[N+]1(C)CCC(=C(c2ccccc2)c2ccccc2)CC1 [Diphemanil Methylsulfate]	-0.19
CCCCN1CCCCC1C(=O)Nc1c(C)cccc1C (stereo not given) [Bupivacaine HCl]	-0.41
O=C1NC(=O)C(c2ccccc2)(c2ccccc2)N1 [Phenytoin]	-0.45
CC1(C)CC[C@]2(C(=O)O)CC[C@]3(C)C(=CC[C@@H]4[C@@]5(C)CC[C@H](O)C(C)(C)[C@@H]5CC[C@]43C)[C@@H]2C1 [Oleanolic Acid]	0.15
CNCC[C@H](Oc1cccc2ccccc12)c1cccs1 [Duloxetine HCl]	-0.74
C[C@H]1COc2c(C3(N)CC3)c(F)cc3c(=O)c(C(=O)O)cn1c23 [Pazufloxacin mesylate]	1.38
C=CCCCCCCCCC(=O)[O-].C=CCCCCCCCCC(=O)[O-].[Zn+2] [Zinc Undecylenate]	3.75
